GDH-TPI counter: counter-screen for M. tuberculosis FBA inhibitors: GDH-TPI coupled enzymes; GDH-TPI coupled enzyme counterscreen, NADH absorbance; 360,000 tested, 1.2% active; inhibition, % at 4.8 µM; AID 588335; in the data active = inhibition above about 30%;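 note: 0% = DMSO wells and 100% = wells lacking the enzyme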
Rv3671c protease: inhibitors of M. tuberculosis serine protease Rv3671c; AID 2606; 320,000 tested, 0.048% active; P9WHR9; inhibition, % at 5.96 µM; in the data active = inhibition above about 38%;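 note: extracellular domain of Rv3671c used as enzyme; 0% = enzyme with DMSO and 100% = no enzyme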
FBA Mtb inh: inhibitors of M. tuberculosis fructose-bisphosphate aldolase | inhibition, % at 1 µM | 360,000 tested, 2.3% active | P9WQA3 | purified M. tuberculosis FBA, fluorescence read-out; in the data active = inhibition above about 27%;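 note: 0% = vehicle and 100% = reference inhibitor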
Target sequence (P9WQA3 whole entry, looked up): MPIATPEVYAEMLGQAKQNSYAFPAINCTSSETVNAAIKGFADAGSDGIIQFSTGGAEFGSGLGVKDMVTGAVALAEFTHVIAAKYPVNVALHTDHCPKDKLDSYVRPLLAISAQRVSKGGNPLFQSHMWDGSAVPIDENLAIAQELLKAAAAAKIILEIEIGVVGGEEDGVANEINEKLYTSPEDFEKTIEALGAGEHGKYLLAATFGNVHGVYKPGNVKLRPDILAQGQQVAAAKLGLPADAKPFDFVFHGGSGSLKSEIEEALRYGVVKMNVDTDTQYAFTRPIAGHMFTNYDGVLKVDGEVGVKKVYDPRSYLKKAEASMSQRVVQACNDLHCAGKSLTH
Mtb UGM inh: Mtb UDP-galactopyranose mutase inhibition | P9WIQ1 | purified UGM, fluorescence polarization probe displacement | inhibition, % at 10 µM | 320,000 tested, 0.06% active; in the data active = inhibition above about 10%, passing the limit was not always enough
FadD28 FP inh: blocks FadD28 binding to the bisubstrate probe; fluorescence polarization; inhibition, % at 12.5 µM; 360,000 tested, 0.22% active; AID 588549; in the data active = inhibition above about 8.5%, passing the limit was not always enough
Mtb bLac sens: beta-lactam sensitization of Mtb H37Rv. 330,000 tested, 0.27% active. inhibition, % at 25 µM. M. tuberculosis H37Rv growth with meropenem, percent inhibition. AID 434955; call rule not given here;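 note: growth measured after seven days incubation then overnight dye step; 0% = bacteria only wells and 100% = bacteria with antibiotic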
An asterisk follows results filed as active; ? = inconclusive; . = no result given; + = active, no number. Hits are enriched below; roughly 3.7% of the tested compounds scored in any of these assays.

SMILES	GDH-TPI counter	Rv3671c protease	FBA Mtb inh	Mtb UGM inh	FadD28 FP inh	Mtb bLac sens
O=C(COc1ccc2c3c(c(=O)oc2c1)CCC3)NCC(O)c1ccccc1 (stereo not drawn)	2.2	5.1	3.5	1.2	-3.4	2.9
CCn1c(=S)sc2c(=O)n(-c3ccccc3)c(SCC(=O)NCc3ccco3)nc21	38.1*	2.7	0.2	-2.0	-0.9	.
Cc1c(O)ccc(C(=O)COc2ccc(F)cc2)c1O	31.6*	-2.0	-2.4	0.6	-1.2	-4.2
Cc1ccc(S(=O)(=O)c2cc3c(=O)n4ccccc4nc3n(C3CCCCC3)c2=N)cc1	6.5	9.9	-0.6	0.3	0.4	-3.4
Cc1ccc(S(=O)(=O)c2c(N)n(Cc3ccco3)c3nc4ccccc4nc23)cc1C	39.9*	-28.7	90.8*	-3.0	-7.1	-14.9
O=[N+]([O-])c1ccc(/C=[N+](\[O-])[C@@H]2CCCC[C@@H]2/[N+]([O-])=C/c2ccc([N+](=O)[O-])o2)o1	34.0*	-9.3	-0.8	1.2	-0.5	99.7
Cc1onc(-c2ccccc2)c1C(=O)N/N=C/c1ccc(O)c([N+](=O)[O-])c1	34.9*	.	-7.2	2.2	0.1	-0.5
NC1=NC(c2cn[nH]c2-c2cccc(F)c2)n2c(nc3ccccc32)N1 (stereo not drawn)	1.2	-1.0	2.1	-0.2	-4.2	4.0
CCOc1ccc(C(=O)Nc2nnc(S(=O)(=O)N(C)Cc3ccco3)s2)cc1	39.1*	-24.6	6.9	-0.7	-2.1	3.2
CCOc1cc(/C=C/c2cc(C(=O)O)c3ccccc3n2)ccc1OC	7.0	0.2	1.1	2.4	-0.2	-2.2
Cc1cc2cc3c(C)cc(=O)oc3c(C)c2o1	-1.4	0.4	5.8	-0.5	2.0	6.3
COc1ccc(OC)c2sc(N(CCN(C)C)C(=O)/C=C/c3cccs3)nc12	33.0*	2.3	3.9	2.7	-0.3	84.9
CCCc1c(C)c2ccc(OCC(C)=O)cc2oc1=O	3.9	4.1	124.1*	-1.2	-3.7	51.1
Cc1c(CC(=O)NCC(=O)NCC(=O)O)c(=O)oc2cc3c(cc12)CCC(C)(C)O3	21.9	-3.1	194.0*	-1.5	-1.1	-1.9
O=[N+]([O-])c1cccc(/C=N\N=C2c3ccccc3-c3ccccc32)c1O	-1.9	10.9	0.4	-0.8	-2.4	8.7
O=C(C1CCN(S(=O)(=O)N2CCOCC2)CC1)N1CCN(c2ccc(F)cc2)CC1	-15.5	3.2	-2.6	-2.3	-3.8	1.9
Cc1cccn2c(=O)c(/C=C(\C#N)C(=O)NC3CCS(=O)(=O)C3)c(N3CC(C)OC(C)C3)nc12 (stereo not drawn)	7.1	-10.1	119.6*	-0.4	-3.3	-11.6
CCC(C)N(C(=O)CSc1nnc2ccccn12)C1CCS(=O)(=O)C1 (stereo not drawn)	1.4	.	6.0	.	-1.8	.
Cc1ccc(C(=O)CSc2nc(-c3ccccc3)ccc2C#N)cc1	3.1	-3.5	0.8	1.2	-1.5	2.9
N#Cc1ccccc1NC(=O)Nc1ccccc1	-3.4	5.2	49.6*	-1.5	-1.5	-4.5
CCCCCCCCCCCCCCCC(=O)Nc1ccn(C2OC(CO)C(O)C2O)c(=O)n1 (stereo not drawn)	9.5	.	4.9	.	?	.
O=C(/C=C/c1ccco1)Nc1ccc2c(c1)OCO2	32.9*	4.0	-6.2	2.0	-2.8	-9.0
Cc1cc(OCC(=O)N2CCC(O)(c3ccc(Cl)cc3)CC2)c2c(C)cc(=O)oc2c1	6.9	-15.2	3.7	2.0	-0.8	1.0
FC(F)(F)c1ccccc1Cc1c(-c2cccc(Br)c2)nc2c3ccccc3ccn12	.	.	2.1	.	-3.6	.
CC[C@]12c3[nH]c4cc(-c5ccco5)ccc4c3CCN1C(=O)[C@@H](CC(=O)NCCC1=CCCCC1)C[C@@H]2C(=O)N1CCN(C(=O)c2ccco2)CC1	17.7	.	20.8	.	-0.7	.
SMILES	GDH-TPI counter	Rv3671c protease	FBA Mtb inh	Mtb UGM inh	FadD28 FP inh	Mtb bLac sens
O=C1NC(=S)S/C1=C\c1ccc(SCc2ccccc2)o1	17.0	3.2	-8.7	2.1	18.1*	14.3
CC(C)n1cc(C(=O)N(CC(=O)NC2CCCC2)Cc2ccccc2)cn1	8.1	-7.7	-0.7	1.6	-2.2	-7.0
O=C(N/N=C\c1c[nH]c2ccccc12)c1ccc(O)cc1	31.6*	.	0.1	0.2	-3.0	0.8
COc1ccc(-c2c(-c3cc(OC)cc(OC)c3)n(C)c3ccc(-c4ccc5cc[nH]c5c4)cc23)cc1	35.0*	3.9	113.5*	4.6	-2.6	-0.1
CN1C[C@@H](CO)O[C@@H](n2cnc3c(N4CCOCC4)ncnc32)C1	-3.6	.	-1.6	.	-2.6	.
Cc1ccc(/C=C/C(=O)Nc2cc(=O)n(C)c(=O)n2C)o1	1.8	0.3	-2.5	4.3	-0.9	1.9
O=C(NC(Cc1ccccc1)C(=O)N1CCN(c2ccccc2O)CC1)c1ccccc1 (stereo not drawn)	6.3	.	-0.4	.	-1.4	.
CCN(CC)C(=O)c1cccc(-c2csc(C(O)c3ccco3)n2)c1 (stereo not drawn)	5.3	.	8.7	.	-1.3	.
COCCCn1c(=N)c(C(=O)NC2CCCCC2)cc2c(=O)n3ccccc3nc21	12.3	2.3	+	-1.1	-0.9	-13.1
CC(=O)c1ccc(NC(=O)c2cnn3ccccc23)cc1	35.9*	-3.1	1.9	2.0	-1.7	-7.5
COc1ccc(-c2ccc(C#N)c(SCC(=O)OCc3ccccc3)n2)cc1OC	22.5	1.2	+	-0.6	-3.8	98.8
CN(C)S(=O)(=O)c1ccc(C(=O)Nc2nnc(SCC(=O)NCC3CCCO3)s2)cc1 (stereo not drawn)	35.0*	0.8	-1.8	-0.3	-0.4	5.0
CCc1nc(N2CCOCC2)c(C#N)c2c1COC(C)(C)C2	10.3	-6.8	46.3*	-1.7	2.9	-1.9
CCC1=NN2C(=N)/C(=C\c3ccc(SCc4ccco4)o3)C(=O)N=C2S1	22.1	-115.5	-11.2	-4.3	11.1*	5.4
CCNc1nc(C)c2cc(Br)c(=O)n(CC)c2n1	39.9*	4.0	155.8*	2.6	-1.4	-4.8
CC1(C)CC(=O)C2=C(C1)Nc1ccccc1NC2c1cccnc1 (stereo not drawn)	37.3*	-1.3	1.6	-0.6	0.1	5.1
O=[N+]([O-])c1cccc(/C=N/Nc2nccnc2Cl)c1	37.2*	3.1	1.0	1.2	0.1	-8.4
CC1Cc2cc(/C(O)=C3/C(=O)C(=O)N(CCCn4ccnc4)C3c3ccc(F)cc3)ccc2O1 (stereo not drawn)	31.7*	2.8	2.3	4.9	0.2	-3.2
O=c1[nH]c2cc3c(cc2cc1C(c1nnnn1CC1CCCO1)N1CCCCCC1)OCCO3 (stereo not drawn)	15.5	0.7	20.5	0.1	-3.0	4.4
Cc1c(/C=N/NC(=O)C(NC(=O)c2ccc3c(c2)OCO3)C(C)C)c2ccccc2n1C (stereo not drawn)	37.9*	-2.1	2.2	1.4	-0.8	0.8
CC(O)CC(=O)OC[C@]12CC[C@H]3[C@@](C)(CC[C@H]4C(C)(C)CCC[C@]34C)[C@@H]1CC(C1=CC(=O)OC1O)O2 (stereo partly drawn)	-2.1	.	-0.8	.	-7.6	.
CC(=NCc1ccccc1)c1ccc(O)cc1O	33.6*	.	-1.3	.	-0.9	.
O=C(Nc1ccc(Cl)cc1F)c1cccc2ccccc12	-5.7	-9.4	2.0	1.1	-2.8	85.0
CC1C(c2ccccc2)OCCN1C(=S)Nc1ccc(S(=O)(=O)N2CCCCC2)cc1 (stereo not drawn)	-2.6	.	-0.8	.	-10.3	.
Cc1cc2c(C)cc(=O)oc2c2c1NCCC2	1.9	0.5	+	2.3	2.0	1.1
Cc1ccc2cc(CN(Cc3ccco3)S(=O)(=O)c3c(C)ccc4nsnc34)c(=O)[nH]c2c1	32.3*	-1.0	0.6	1.6	-2.8	6.0
O=c1cc(-c2ccco2)nc(-c2cccs2)o1	16.4	3.3	4.8	2.1	-0.8	11.9

From PubChem
